This passage reports z-score results from PubChem BioAssay.

A short description of this experiment: JC-1 mitochondrial signal, unstimulated MM1S myeloma – cell-based, JC-1 fluorescence, 24 h, 100 nL compound, profiling panel (AID 1170). Also: test concentration not given here. To be noted: MM1S mitochondrial potential, higher = more signal.
On to `COC(=O)C(CC#Cc1ccc2c(c1)[C@]1(C(=O)N2)[C@H](C(=O)NC[C@H](O)c2ccccc2)[C@H]2C(=O)O[C@H](c3ccccc3)[C@H](c3ccccc3)N2[C@@H]1c1ccccc1OCCO)C(=O)OC`, for which the z-score is -2.1. Regarding `CN(C)CCCNC(=O)[C@@]1(Cc2ccccc2I)c2ccccc2C(=O)N(C2CCCCC2)[C@H]1c1ccc(CO)cc1`, the z-score is -2.49.

The molecule `CN1C(=O)C2C=CC(C(O)c3ccc(-c4ccccc4)s3)N(NC(=O)OC(C)(C)C)C2C1=O` (stereo not given) returned a z-score of 0.856. As for `CCCNC(=O)[C@@]1(Sc2ccc(C)cc2)CC(=O)N(Cc2ccccc2Cl)[C@@H]1c1ccc(CO)cc1I`, the z-score was -1.87. The same measure for `CN(C)c1ccc(C(O)C2C=CC3C(=O)N(Cc4ccccc4)C(=O)C3N2n2cnnc2)cc1` (stereo not given): 1.23. The value for `C[C@@H]1ON(c2ccccc2)[C@H](c2ccccc2)[C@H]1C(=O)O` was -0.599; that for `O=C1[C@H]2C=C(I)[C@H](C[C@@H]2c2ccccc2)[C@@]12CO2` was -1.32; that for `C=CCC(OC(C)=O)[C@@H]1[C@@H](N(Cc2ccc(-c3cccc(C(F)(F)F)c3)o2)C(=O)c2ccc(-c3ccccc3)cc2)c2cc(OCCCO)ccc2N1C(=O)c1ccc2ccccc2c1` (stereo not given in full) was 0.681.

For the molecule `O=C(NCc1ccc(F)cc1)[C@H]1C[C@H]2C(=O)N3CCC[C@H]3C(=O)N2[C@H]1c1ccc(O)cc1`, the z-score was -0.396. The same measure for `N#Cc1ccc(NN2C(C(O)C3CC=CCC3)C=CC3C(=O)N(c4ccccc4)C(=O)C32)cc1` (stereo not given): -0.508; for `CCCNC(=O)[C@@]1(c2ccc([N+](=O)[O-])cc2)CC(=O)N(C(C)C)[C@@H]1c1ccc(CO)cc1`: 0.892; for `CC(C)N1C(=O)C[C@@](C(=O)NCCN2CCOCC2)(c2ccc([N+](=O)[O-])cc2)[C@H]1c1ccc(CO)cc1`: -0.672. The value for `C[N+](C)(C)CCCC[C@@H]1NC(=O)[C@H]2C[C@@H](C(=O)NCCCCCNC(=O)CS)[C@@H](c3cccc(OCCO)c3)N2C1=O` was 0.415; that for `[N-]=[N+]=Nc1ccccc1[C@@H]1OC(c2ccc(OCCCO)cc2)=N[C@]1(Cc1ccccc1)C(=O)NCCN1CCOCC1` was -0.469. For `CCOC(=O)C[C@H]1[C@H](OC(=O)c2ccccc2-c2ccccc2)[C@@H](NC(=O)C2CCCCC2)c2cc(OCCCO)ccc2N1C(=O)c1ccc2ccccc2n1`, the z-score is -0.621.

`NC(=O)N1C(=O)C2C(C1=O)C1C=C(CCCO)C2C(c2ccc(CN3CCCC3)cc2)N1Cc1sc2ccccc2c1Cl` (stereo not given) came in with a z-score of 0.423. The same measure for `CC(C)(C)N1CC=CC23O[C@@H]4/C=C\CCCOC(=O)C4[C@H]2C(=O)N(CCCO)[C@@H]3C1=O` (stereo not given in full): 0.229; for `CC(C)N1C(=O)c2ccccc2[C@](C)(C(=O)NCC(F)(F)F)[C@@H]1c1ccc(CO)cc1`: 1.38; for `COc1ccc(C#Cc2ccc3c(c2)[C@]2(C(=O)N3)[C@H](C(=O)O)[C@H]3C(=O)O[C@H](c4ccccc4)[C@H](c4ccccc4)N3[C@@H]2c2ccccc2OCCO)cc1`: -1.3. The value for `CCCCCC1=C2CNC(Cc3ccccc3)(C(=O)OC)C=C2C(C)C1=O` (stereo not given) was -0.32; that for `CCCCCCc1nc(-c2ccc(-c3ccc(Cl)c(Cl)c3)o2)cc2c1[Si](C(C)C)(C(C)C)OC2` was -1.23; that for `COC(=O)[C@H](Cc1ccccc1)N1CC2=CCCC=C[C@@H]2[C@H]1[C@H](O)Cc1ccccc1` was -0.746. The same measure for `COC(=O)[C@@]1(Cc2ccc(F)cc2)[C@H]2c3cc(C(=O)N4CCCC4)n(CCc4ccccn4)c3C[C@H]2CN1C(=O)c1ccccc1`: -0.515; for `O=C1N(CCS(=O)(=O)c2ccccc2)c2ccccc2C[C@]12N=C(c1ccc(OCCCO)cc1)O[C@@H]2c1ccccc1`: -0.242; for `C=CCN1C(=O)[C@]2(O[C@H](CCn3cc([C@H](O)c4ccccc4)nn3)[C@@H]([Si](C)(C)c3ccc(OC)cc3)[C@@H]2C)c2cc(NC(=O)c3ccc(OC)cc3)ccc21`: -1.39.

As to `C=C(COC)C(=O)CC[C@@H](OC(C)=O)c1ccccc1OCCO`, the z-score was -1.82.

For `COC(=O)[C@@]1(Cc2ccc(F)cc2)[C@H]2c3cc(C(=O)N4CCCC4)n(Cc4ccccn4)c3C[C@H]2CN1C(=O)c1ccccc1`, the z-score was -1.65. The same measure for `C=CCOC(=O)[C@@H]1[C@H]2C(=O)O[C@H](c3ccccc3)[C@H](c3ccccc3)N2[C@H](c2ccc(OCCOC(=O)[C@H]3C[C@H]4C(=O)NCC(=O)N4[C@H]3c3cccc(OCCO)c3)cc2)[C@@]12C(=O)Nc1ccc(I)cc12`: -1.27; for `COC(=O)C[C@H]1O[C@@]2(C[C@@H]1[Si](C)(C)C)C(=O)N(C)c1ccccc12`: 0.965; for `CN(C)CCCC[C@@H]1NC(=O)[C@@H]2C[C@H](C(=O)NCCCCCCNC(=O)CS)[C@H](c3ccc(O)cc3)N2C1=O`: -0.136. The value for `CCOC(=O)C1=CC[C@@H](c2ccc(OC)cc2)N(S(=O)(=O)c2ccc(C)cc2)[C@H]1CC` was -1.99. The same measure for `C=C(CCCC)/C(=C/C[C@H](OC(=O)c1ccncc1)c1ccc(OCCO)cc1)c1cnc2ccccc2c1`: -0.262; for `COC(=O)[C@@]1(Cc2ccc(F)cc2)[C@H]2c3cc(C(=O)N4CCCC4)n(Cc4cc(F)cc5c4OCOC5)c3C[C@H]2CN1C(=O)c1ccccc1`: -0.744; for `C=C(CCCC)C(=O)CC[C@H](OC(=O)c1ccccc1-c1ccccc1C(=O)O)c1ccc(OCCO)cc1`: 0.258. Consider `C[N+](C)(C)CCCCNC(=O)[C@H]1C[C@H]2C(=O)N[C@@H](Cc3ccccc3)C(=O)N2[C@H]1c1cccc(OCCO)c1`, for which the z-score is -0.4.
